# Among all 310,000 compounds or so, about 14,000 (4.5%) showed an effect of 50% or more. Effects have a minus sign here. The list comes from a sample in which strong results are over-represented; it also holds similar structures and randomly drawn compounds.
# Biological target: human ether-à-go-go-related gene (hERG) potassium channel (human, UniProt Q12809)
# Test: primary screen, population patch clamp on CHO cells stably expressing hERG; higher = less effect of the substance
# 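Further: peak tail current of the secondary pulse compared with the same well before compound.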
# human ether-à-go-go-related gene (hERG) potassium channel, sequence (Q12809 whole entry, looked up): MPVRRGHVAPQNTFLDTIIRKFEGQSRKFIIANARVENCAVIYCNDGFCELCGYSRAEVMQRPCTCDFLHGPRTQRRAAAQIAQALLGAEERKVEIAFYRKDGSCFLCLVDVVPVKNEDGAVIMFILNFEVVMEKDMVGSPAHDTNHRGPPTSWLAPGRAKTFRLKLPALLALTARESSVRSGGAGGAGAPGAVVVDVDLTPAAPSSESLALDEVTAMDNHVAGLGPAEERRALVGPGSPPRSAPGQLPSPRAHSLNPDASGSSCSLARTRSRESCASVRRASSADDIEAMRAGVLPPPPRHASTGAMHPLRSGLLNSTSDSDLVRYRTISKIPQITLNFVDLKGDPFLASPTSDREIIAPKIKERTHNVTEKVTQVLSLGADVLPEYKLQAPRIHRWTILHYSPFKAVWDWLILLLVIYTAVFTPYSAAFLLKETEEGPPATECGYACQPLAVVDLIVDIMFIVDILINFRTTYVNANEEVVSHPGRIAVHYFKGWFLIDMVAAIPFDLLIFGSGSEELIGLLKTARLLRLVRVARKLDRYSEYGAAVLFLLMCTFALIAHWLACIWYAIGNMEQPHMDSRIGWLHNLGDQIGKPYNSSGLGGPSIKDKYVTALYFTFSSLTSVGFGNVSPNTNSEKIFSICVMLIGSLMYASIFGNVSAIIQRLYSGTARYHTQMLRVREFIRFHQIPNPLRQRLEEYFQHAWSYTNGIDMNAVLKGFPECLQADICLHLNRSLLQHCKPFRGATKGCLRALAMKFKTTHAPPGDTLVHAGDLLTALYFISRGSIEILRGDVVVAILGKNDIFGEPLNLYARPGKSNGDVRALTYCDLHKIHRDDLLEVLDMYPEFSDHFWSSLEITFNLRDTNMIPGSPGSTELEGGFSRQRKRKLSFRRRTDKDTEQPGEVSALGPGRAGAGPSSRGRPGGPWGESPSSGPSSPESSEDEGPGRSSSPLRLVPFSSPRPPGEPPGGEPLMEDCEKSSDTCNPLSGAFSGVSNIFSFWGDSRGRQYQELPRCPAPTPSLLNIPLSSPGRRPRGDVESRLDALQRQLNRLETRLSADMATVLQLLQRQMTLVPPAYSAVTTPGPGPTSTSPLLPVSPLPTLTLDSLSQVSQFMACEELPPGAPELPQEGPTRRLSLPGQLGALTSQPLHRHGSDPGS
row,Structure (SMILES),"hERG current change (%, negative = inhibition) at 10uM"
1,Cc1ccc(NC(=O)N2CCN(C(=O)C3CCCO3)CC2)cc1 (stereo not drawn),9.64%
2,N#Cc1ccc(COC(=O)CC(NC(N)=O)c2ccc(Cl)cc2)cc1 (stereo not drawn),-59.9%
3,COC(=O)C1=C(c2ccc(OC(F)(F)F)cc2)C[C@@H]2CC[C@H]1N2C(=O)NCc1cccc2ccccc12,20.4%
4,COc1ccc(C)cc1N(C(=O)COc1cccc(F)c1)c1nc2ccccc2s1,-27.2%
5,Cc1ccccc1OCC(=O)NCCc1nc2ccccc2[nH]1,-9.27%
6,CC(C)(O)C#Cc1ccc(CN2CCCC(CNC(=O)c3ccco3)C2)cc1 (stereo not drawn),-10.9%
7,O=C(OCn1nnc2ccccc2c1=O)c1cc(-c2ccccc2)nc2ccccc12,6.74%
8,CCN(CC)C(=S)Nc1ccc(OC(F)F)cc1,-28.6%
9,CCCCOc1ccc(C(=O)NCC(=O)N2CCN(Cc3ccc4c(c3)OCO4)CC2)cc1,-42.4%
10,CN(C(=O)COC(=O)c1cn(-c2ccccc2)nc1-c1ccccc1)C1CCS(=O)(=O)C1 (stereo not drawn),-16.6%
11,CC1CC(C)CN(C(=O)CCCn2c(=S)[nH]c3ccccc3c2=O)C1 (stereo not drawn),-3.01%
12,Cc1ccc(-c2cc(C(=O)OCC(=O)N(C)C3CCS(=O)(=O)C3)c3ccccc3n2)o1 (stereo not drawn),-19.1%
13,O=c1c2ccccc2nc(/C=C/c2ccc(Br)cc2)n1CCO,2.81%
14,COC(=O)CSc1nnc(-c2cccnc2)n1-c1cc(OC)cc(OC)c1,-19.3%
15,COc1ccc(CCN2CCCC(CN(C)Cc3cc(OC)c(OC)c(OC)c3)C2)cc1 (stereo not drawn),-51.6%
16,Fc1ccc(NC(=S)NC2CC3CCC(C2)N3Cc2ccco2)cc1 (stereo not drawn),-12.6%
17,N/C(=N\OC(=O)c1ccc2ccccc2c1)c1ccncc1,-38.4%
18,CN1C(C(=O)NCc2ccco2)CC2Cn3c(nc4cc5ccccc5cc43)C21 (stereo not drawn),-38.6%
19,COc1ccc(NC(=O)c2ccccc2NC(=O)c2ccco2)c(OC)c1,-73.4%
20,CCOC(=O)N1CCC(N2CCCC(C(=O)c3ccccc3OC)C2)CC1 (stereo not drawn),-67.7%
21,CCN1/C(=C/c2cc[n+](C)cc2)C=Cc2cc(C)ccc21.[I-],-72.2%

row,Structure (SMILES),"hERG current change (%, negative = inhibition) at 10uM"
1,CCOc1ccc(C(Nc2ccc(C)cc2)P2(=O)OCC(C)(C)CO2)cc1 (stereo not drawn),4.67%
2,Cc1ccc(C2=Nc3cccnc3C(c3ccccc3)=NN2)cc1,0.802%
3,CC1(C)NC(=O)N(CCOc2ccc([N+](=O)[O-])cc2)C1=O,-37.6%
4,c1ccc(Cc2noc(CN3CCC(CN4CCOCC4)CC3)n2)cc1,4.64%
5,O=C(NCCc1cn2ccccc2n1)c1ccc(Br)o1,-28.9%
6,CCOc1ccccc1CN1CCN(Cc2nc3ccccc3s2)CC1CCO (stereo not drawn),-74.8%
7,O=C(NCC(=O)N1CCN(C(=O)c2ccco2)CC1)c1ccccc1,-7.74%
8,CCOc1ccc(-c2nc(CN3CCCCC3CCn3cccn3)c(C)o2)cc1 (stereo not drawn),-71.5%
9,CCCCCn1nc(C(=O)N2CCc3ccccc32)c2ccccc2c1=O,-3.43%
10,CCCCC1CC(C)(C(=O)CSc2nc3ccccc3s2)OC1=O (stereo not drawn),-0.178%
11,O=C1N(c2ccc(Cl)cc2)C(c2ccc(Cl)cc2)N2CCCN12 (stereo not drawn),-16.7%
12,CCOC(=O)N1CCC(NC(=O)c2oc3c(C)c(C)ccc3c2C)CC1,-32.2%
13,O=C(c1cccs1)N1CCC(c2nc(-c3ccc(S(=O)(=O)N4CCOCC4)cc3)no2)CC1,-68.8%
14,Cc1cc(C)cc(N(C(=O)c2cc3ccccc3oc2=O)C2C=CS(=O)(=O)C2)c1 (stereo not drawn),-55.4%
15,COc1ccc(C(=O)ON=C2CCN(C)CC2)cc1.Cl,12.8%
16,CNc1nc(NN)nc(Nc2ccccc2)n1,9.76%
17,COc1ccc(OCC(=O)N/N=C2\CCc3ccccc32)cc1,-23.9%
18,O=C(NC(CC(=O)N1CCN(c2ccccc2)CC1)c1ccccc1)c1ccccc1Cl (stereo not drawn),-46.8%
19,COC(=O)CSc1nnc(SCc2ccccc2)s1,7.89%
20,CCN(CC)C(=O)C1CCCN(Cc2cccc(Oc3ccccc3)c2)C1 (stereo not drawn),-19.6%
21,O=C(NCc1ccncc1)C1CCN(S(=O)(=O)Cc2ccccc2)CC1,-10.4%
